NPC1 prom act: qHTS Assay for NPC1 Promoter Activators; 2.4% of 320,000 active; Potency, µM (titrated, usually from 9.22 µM), without a hit: top-dose activation, actives largely listed as activators; Huh7 NPC1 promoter luciferase reporter, 24 h; further: % of control where 0% means no effect; nearly all actives have a fitted effect of over 60% in size
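Cells: Huh7 expressing luciferase under the NPC1 promoter, 1500/well. Seeded 2 h, compound added, incubated 24 h at 37 °C. Luciferase reagent, 10 min ambient, then luminescence.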
FLuc counter: qHTS profiling assay for firefly luciferase inhibitor/activator using purifed enzyme and Km concentrations of substrates (counterscreen for miR-21 project); Luciferin 4-monooxygenase (Photinus pyralis), P08659; purified FLuc, Km substrates, luminescence inhibition; Potency, µM (series often up to 57.5 µM), without a hit: top-dose activity change, negative = inhibition, actives largely listed as inhibitors; 6.9% of 360,000 active; AID 588342, 2011;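 further: plate controls were vehicle for no effect and reference inhibitor for full effect; nearly all actives have a fitted effect of over 55% in size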
Target sequence (P08659 whole entry, looked up): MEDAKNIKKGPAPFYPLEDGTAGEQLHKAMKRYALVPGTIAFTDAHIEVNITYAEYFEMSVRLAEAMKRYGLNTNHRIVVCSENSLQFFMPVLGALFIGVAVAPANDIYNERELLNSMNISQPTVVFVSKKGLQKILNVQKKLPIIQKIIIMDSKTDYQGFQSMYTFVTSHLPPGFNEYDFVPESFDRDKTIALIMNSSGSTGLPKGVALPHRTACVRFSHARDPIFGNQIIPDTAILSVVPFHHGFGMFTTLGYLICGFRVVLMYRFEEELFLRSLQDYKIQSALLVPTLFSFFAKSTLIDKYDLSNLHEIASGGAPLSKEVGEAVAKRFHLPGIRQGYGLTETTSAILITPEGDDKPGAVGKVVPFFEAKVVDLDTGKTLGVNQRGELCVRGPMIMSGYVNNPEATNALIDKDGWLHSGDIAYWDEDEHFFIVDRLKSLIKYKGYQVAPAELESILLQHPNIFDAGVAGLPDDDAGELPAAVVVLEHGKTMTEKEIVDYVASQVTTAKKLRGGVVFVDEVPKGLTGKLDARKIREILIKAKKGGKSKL
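Purified P. pyralis luciferase (10nM final) with 10uM D-luciferin and 10uM ATP (Km levels) in 50mM Tris acetate pH 7.5, 10mM Mg acetate, 0.01% Tween-20, 0.05% BSA; qHTS 6-point titration, ~60 µM downward; luminescence read.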
SMN2 splice enh: qHTS Assay for Enhancers of SMN2 Splice Variant Expression; Potency, µM (series often up to 46.1 µM), inactives show at the highest dose activity change, positive = activation, most hits filed as activators; AID 1458, 2008; 2.8% of 210,000 active; HEK293 SMN2-luciferase splicing reporter, luminescence, 30-36 h; further: % of control where 0% means no effect; nearly all actives have a fitted effect of over 55% in size
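HEK293 cells carry an SMN2 minigene-luciferase reporter in which exon 7 inclusion puts luciferase in frame. Cells were seeded at 2000 cells/well, attached for 10-12 hours, then exposed to compounds for 30-36 hours at 37C before ONE-Glo luminescence.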
uPA generation: qHTS for Inhibitors of Cell Surface uPA Generation | AID 540303, 2011 | 0.31% of 330,000 active | Potency, µM (highest dose often 38.3 µM), for the others: at the highest dose activity change, negative = inhibition, hits mostly inhibitors | cell surface uPA generation assay, qHTS; active means well fitted inhibition curve with a large enough effect; inconclusive means small, poorly fitted or top-dose-only effect; inactive means no such curve, though single readings can be large or run the other way; tested in mouse RAW 264.7 cells; further: on the % scale 0 is the no-effect control and ±100 the full control effect; nearly all actives have a fitted effect of over 55% in size
ELG1 genotoxic: qHTS screen for small molecules that induce genotoxicity in human embryonic kidney (HEK293T) cells expressing luciferase-tagged ELG1; Potency, µM (highest dose often 46 µM), for the others: at the highest dose activity change, positive = activation, usual class: activators; AID 504466, 2011; HEK293T ELG1-luciferase reporter, luminescence, 16 h; 1.3% of 330,000 active; further: % of control where 0% means no effect; nearly all actives have a fitted effect of over 60% in size
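DMSO vehicle served as control against compound-treated ELG1-luciferase HEK293T cells; exposure lasted 16 hr at 37 °C and 5% CO2, followed by ONE-Glo luminescence detection after 30 min.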
Rab9 promoter act: qHTS Assay for Rab9 Promoter Activators. Potency, µM (series often up to 9.22 µM), without a hit: at the highest dose activation, negative = inhibition, actives largely listed as activators. 2.8% of 320,000 active. Huh7 Rab9 promoter-luciferase reporter, luminescence, 24 h. AID 485297, 2010; further: % of control where 0% means no effect; nearly all actives have a fitted effect of over 60% in size
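Measured in stably transfected Huh7 cells bearing a Rab9 promoter–luciferase construct: 24 h compound treatment at 37 °C, followed by luminescence detection.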
* marks the source's active call; other numbers are inactive results; ? = inconclusive; / = no result given. Most compounds without a hit are left out; they make up all but 7.3% or so of the library. Unless noted, the call rests on the fitted dose curve; in most records, active means well fitted curve in the direction sought with a large enough effect; inconclusive means small, poorly fitted or top-dose-only effect, or another doubt; inactive means no such curve, though single readings can be large; an effect the other way counts as inactive or inconclusive. Potency means the concentration at half of the fitted maximal effect.

SMILES	NPC1 prom act	FLuc counter	SMN2 splice enh	uPA generation	ELG1 genotoxic	Rab9 promoter act
C1CCC(NC(=NC2C3CC4CC(C3)CC2C4)N2CCOCC2)CC1 (configuration not stated)	/	/	-11%	/	/	/
O=S(=O)(NCCC1=CCCCC1)c1ccccc1Cl	-1%	-4%	/	-7%	2%	-2%
COc1ccc(-c2ccc(-c3noc(-c4cccc(OC)c4)n3)c(OC)n2)cc1	-2%	7.6µM*	-46%	5%	2%	10%
C=C1CCC2C(CC2(C)C)C(=O)CCC1O (configuration not stated)	/	/	-4%	/	/	/
Cc1nc2sc(-c3ccccc3)cc2c(=O)[nH]1	0.63µM*	1.3µM*	13µM*	?	0.58µM*	0.5µM*
CCCn1cnc2cc(NCc3ccc(Br)cc3)ccc21	?	11µM*	/	-1%	?	3.5µM*
CCOc1ccc(OCCN2C(=O)c3ccccc3C2=O)cc1	-2%	-15%	/	-22%	-12%	-4%
COc1ccc(CNc2ncnc3c2[nH]c2ccccc23)cc1	-5%	?	/	2%	-8%	-17%
COC(C(=O)Nc1ccc(C(N)=O)cc1)c1ccccc1 (configuration not stated)	1%	4%	16µM*	-4%	-2%	-8%
Cc1ccc(-c2csc(/C(C#N)=C/c3ccccc3Cl)n2)cc1	/	?	6%	/	/	/
O=C(Nc1ncc(Cc2ccc(Cl)cc2)s1)c1ccc2c(c1)CC(c1ccccc1)OC2=O (configuration not stated)	/	0%	-6%	/	/	/
O=S(=O)(Nc1cccc(-c2ccc(N3CCCCC3)nn2)c1)c1ccc(Cl)s1	/	1.2µM*	/	/	/	/
O=C(c1cccc(F)c1)N1CCC2(CCCN(Cc3nccs3)C2)CC1	/	/	-21%	/	/	/
CCOC(=O)c1c(O)c2ccccc2oc1=O	-2%	?	/	-2%	0%	-1%
COc1ccc(C(=O)N2CCC3(CCN(C)CC3)CC2)cc1	/	/	-5%	/	/	/
Cc1ccc(Nc2cc(C)c3c(O)cccc3n2)cc1C	?	9.5µM*	/	-14%	?	?
CCOC(=O)c1ccc(-n2c(CCC(=O)O)ccc2-c2cccs2)cc1	-5%	?	3%	-6%	5%	-11%
CCCCC(=O)Nc1cc(C)c(NC(=O)c2cccs2)cn1	-5%	0%	/	-4%	-1%	-2%
CCOc1ccc2nc(N/C(N)=N/C(=S)Nc3ccc(C)c(C)c3)nc(C)c2c1	-13%	-11%	-23%	-1%	-2%	-23%
Cc1ccc(Nc2nc(N)nc(CSCCO)n2)cc1	?	24µM*	?	-4%	?	2µM*
CCNC(=O)c1ccc(CSc2nc3cccnc3n2Cc2ccc(OC)cc2)cc1	/	21µM*	/	/	/	/
COc1nc(-c2ccc(C)cc2)ccc1-c1noc(-c2cccnc2)n1	-1%	-17%	-1%	-3%	-1%	-18%
CCC(=O)Nc1ccc(S(=O)(=O)NCc2cccn2Cc2cccc(C)c2)cc1	/	-10%	/	/	/	/
COc1ccc(/C=N/Nc2nc(Nc3ccccc3)nc(N3CCCC3)n2)cc1	5%	-10%	-20%	-1%	-14%	4%
O=C(NCCOCc1ccccc1)C(c1ccccc1)c1ccccc1	0%	-1%	0%	-3%	-3%	-1%
SMILES	NPC1 prom act	FLuc counter	SMN2 splice enh	uPA generation	ELG1 genotoxic	Rab9 promoter act
Cc1ccc(-c2nc3ccc(Cl)cn3c2Nc2ccc3c(c2)OCCO3)s1	/	?	5µM*	/	/	/
O=C(CSc1nc2ccccc2[nH]1)N1CCCCC1	?	21µM*	10µM*	5%	8.2µM*	3.5µM*
Clc1ccc(-c2nc3ccncc3[nH]2)cc1	?	11µM*	11µM*	-4%	?	?
O=C(CSc1nccc(=O)[nH]1)Nc1ccc2c(c1)OCCO2	2.2µM*	11µM*	/	-2%	15µM*	2.2µM*
COCCNc1nnc(SCC(=O)c2c[nH]c3ccccc23)s1	-2%	-17%	-11%	2%	1%	-4%
COc1ccc2nc(NC(=O)c3cc(C)oc3C)sc2c1	?	1.3µM*	16µM*	-7%	?	2.8µM*
COc1cccc(NC(=O)CC(=O)Nc2ccc3nc4n(c(=O)c3c2)CCCCC4)c1	/	-18%	-3%	/	/	/
CCOC(=O)c1cnn(-c2ncnc3sc(CC)cc23)c1N	-3%	13µM*	13%	1%	4%	3%
COc1ccccc1CC(=O)O/N=C(\N)c1ccccn1	1%	-17%	/	-7%	6%	21%
Cc1ccc(-n2c(C)cc(C3=NNC(=NC4CC4)SC3)c2C)cc1C	1.6µM*	1.3µM*	?	-26%	?	0.56µM*
Cc1ccc(NC(=O)C2CCCN(c3ncnc4c3nc3n4CCCCC3)C2)cc1F (configuration not stated)	/	-5%	/	/	/	/
CC(C)(C)c1cc(OC(=O)c2ccccc2F)ccc1O	1%	27µM*	/	0%	-1%	-2%
C=C(C)C1CC[C@]2(CO)CC[C@@]3(C)[C@H](CCC4[C@@]5(C)CCC(O)C(C)(C)C5CC[C@@]43C)C12 (some centres not stated)	/	/	8%	/	/	/
COc1ccc(/C=C/C(=O)Nc2ccc(C(N)=O)cc2)cc1OC	-1%	-18%	/	-1%	0%	2%
COc1nnc(-c2ccc(N3CCCCC3)c(NC(=O)c3ccccc3)c2)c2ccccc12	/	3%	1%	/	/	/
COc1cc(/C=C2/C(=O)NN(c3ccc(Cl)cc3)C2=O)ccc1OC(=O)c1ccco1	-4%	24µM*	8%	-1%	9%	-6%
COc1ccc(O)c(/C=C(\C#N)C(=O)Nc2ccccn2)c1	-2%	2.4µM*	/	-3%	17%	-2%
O=C1CC(Sc2nnc(-c3ccccc3O)o2)C(=O)N1c1ccccc1 (configuration not stated)	-1%	?	-17%	-22%	-3%	1%
CCOc1ccc(N=Nc2ccc(O)c3ncccc23)cc1	-13%	-13%	/	-1%	?	1%
